SMILES strings stand for the structures. Inconclusive results are not listed. Values without a mark were called inactive. The source made the active and inactive calls. Calls come from the whole dose curve; as a rule, active = well fitted activation curve with a large enough effect; inconclusive = small, poorly fitted or top-dose-only effect; inactive = no such curve, though single readings can be large or run the other way.

The target of the test is Relaxin receptor 2 (Homo sapiens) (UniProt Q8WXD0). Put plainly: qHTS Assay for Agonists of the Relaxin Receptor RXFP1: RXFP2 SAR. Conditions: HEK293 RXFP2 cAMP TR-FRET agonist, 30 min; series mostly up to 78.1 µM; activation: at the top concentration. An excerpt: The relaxin hormone is involved in the variety of biological functions in normal tissues and diseases. The role of relaxin is well-established in female reproduction and parturition, mammary gland and endometrial development, maintenance of myometrial quiescence during pregnancy. Relaxin signaling through its G protein-coupled receptor (GPCR) RXFP1 results in ECM remodeling through regulation of collagen deposition, cell invasiveness, proliferation and overall tissue homeostasis. […] Recombinant human relaxin (rhRlx) is currently being tested in clinical trials as a protective agent in congestive heart failure, in treating severe preeclampsia, and as an anti-fibrotic agent in systemic sclerosis. Upon relaxin binding RXFP1 activation leads to the activation of adenylate cyclase (AC) via Gs. cAMP will activate PKA, which phosphorylates many signaling proteins. Thus, detection of cAMP increase is an easy and reliable indication of relaxin receptor activation. To screen for agonists of the relaxin receptor, a HEK293T cell line stably transfected with RXFP1 was used. RXFP1 activation was assayed by changes in cAMP levels as detected with a time-resolved fluorescence energy transfer (TR-FRET) cAMP detection kit. This assay measures activation of a cell expressing RXFP2, another GPCR targeted by relaxin, to determine the selectivity of compounds for RXFP1. NIH Chemical Genomics Center [NCGC] NIH Molecular Libraries Probe Production Centers Network [MLPCN] MLPCN Grant: R03 MH085705-01A1 Assay Submitter (PI): Alexander Agoulnik
Chain of Relaxin receptor 2 (Homo sapiens) (Q8WXD0 whole entry, looked up): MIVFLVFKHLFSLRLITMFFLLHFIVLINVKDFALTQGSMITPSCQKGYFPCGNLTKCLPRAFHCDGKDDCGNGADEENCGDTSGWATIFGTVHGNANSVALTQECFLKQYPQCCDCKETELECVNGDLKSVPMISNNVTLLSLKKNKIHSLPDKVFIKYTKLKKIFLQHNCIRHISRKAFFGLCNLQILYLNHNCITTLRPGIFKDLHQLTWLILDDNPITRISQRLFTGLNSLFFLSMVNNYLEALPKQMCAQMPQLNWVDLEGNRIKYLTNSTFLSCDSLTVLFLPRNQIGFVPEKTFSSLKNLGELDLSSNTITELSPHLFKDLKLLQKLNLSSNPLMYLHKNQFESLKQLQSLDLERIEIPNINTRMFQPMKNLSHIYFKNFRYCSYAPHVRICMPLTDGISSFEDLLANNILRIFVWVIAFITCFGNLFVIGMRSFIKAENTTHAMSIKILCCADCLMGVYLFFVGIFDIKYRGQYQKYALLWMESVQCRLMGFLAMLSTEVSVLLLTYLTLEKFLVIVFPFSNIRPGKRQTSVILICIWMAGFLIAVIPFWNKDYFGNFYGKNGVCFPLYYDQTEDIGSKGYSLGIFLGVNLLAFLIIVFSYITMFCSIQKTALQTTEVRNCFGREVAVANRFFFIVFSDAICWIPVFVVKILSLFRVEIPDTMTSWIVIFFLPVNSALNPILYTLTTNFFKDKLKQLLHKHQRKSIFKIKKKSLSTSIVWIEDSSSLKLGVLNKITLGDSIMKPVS
This is a cell-based assay for cAMP second messenger response to screen for agonists of the RXFP2 receptor. The assay was conducted in the presence of a PDE4 inhibitor (Ro 20174). The cells were lysed and the cAMP levels were measured with a TR-FRET cAMP kit. Presence of cAMP in the cell lysate disrupts binding between the cryptate-labeled anti-cAMP and d2-labeled cAMP pair, leading to a decrease in the TR-FRET signal. Data were normalized to the controls for basal activity (buffer only) and 100% activity (29 nM porcine relaxin). The EC50 values were determined from concentration-response data modeled with the standard Hill equation 1536-well assay protocol for the HEK293 RXFP2 cAMP assay: (1) Add 3 ul HEK293 RXFP2 cell culture. 2000 cells/well in DMEM/F12, 10% FBS, 1x Pen/Strep (dispensed offline with MultiDrop Combi). (2) Incubate 16-24 hr at 37C, 5% CO2. (3) Add 1 ul 400uM Ro20174 in DPBS, 0.05% BSA, 0.005% Tween 20. (3) Add 23 nl compounds in DMSO solution. Final concentration was 0.5 - 58 uM. (4) Incubate 30 min at 37C, 5% CO2. (5) Add 1 ul cAMP-d2 in lysis buffer (HTRF cAMP HiRange kit, CisBio). (6) Add 1 ul anti-cAMP antibody-cryptate in lysis buffer (HTRF cAMP HiRange kit, CisBio). (7) Incubate 30 min at room temperature. (6) Detect the assay plate in a ViewLux plate reader (PerkinElmer) with Ex=320 nm, Em1=615 nm and Em2=665 nm. Keywords: relaxin, RXFP1, RXFP2, G-protein coupled receptor, cAMP, agonist, high throughput screening, MLSMR, MLSCN, NIH Roadmap, qHTS and NCGC
On the technique in general: In qHTS, concentration-response curves come from the screen itself.
Turning to `CCCCOc1ccccc1C(=O)Nc1ccccc1C(=O)Nc1cccc(S(=O)(=O)C(F)(F)F)c1`, the “activation” value is 23.9%.

Turning to `O=C(Nc1ccccc1C(=O)Nc1cccc(C(F)(F)F)c1)c1ccccc1Cl`, the “activation” value was 5.72%.

Turning to `CCOc1ccccc1-c1nc2c(C(=O)Nc3cccc(S(=O)(=O)C(F)(F)F)c3)cccc2[nH]1`, the “activation” value is 3.33%.

Consider `O=C(Nc1cccc(-c2ccccc2)c1)c1ccccc1NC(=O)C1CCCCC1`, for which the “activation” value was -4.81%.

Turning to `COc1ccccc1C(=O)Nc1ccccc1C(=O)Nc1cccc(C(F)(F)F)c1`, the Potency is 5.93 µM (active).

`CCOc1ccccc1S(=O)(=O)Nc1ccccc1C(=O)Nc1cccc(S(=O)(=O)C(F)(F)F)c1`: the “activation” value is -7.45%.

Turning to `O=C(Nc1ccc(C(F)(F)F)cc1)c1ccccc1NC(=O)C1CCCCC1`, the “activation” value is 20.7%.

On to `CCCOc1ccccc1C(=O)Nc1ccccc1C(=O)Nc1cccc(S(=O)(=O)C(F)(F)F)c1`, for which the “activation” value is 14.5%.

For the compound `Cc1ccc(NC(=O)c2ccccc2NC(=O)C2CCCCC2)cc1`, the “activation” value was 9.53%.

In the case of `CCOc1ccccc1C(=O)Nc1ccncc1C(=O)Nc1cccc(S(=O)(=O)C(F)(F)F)c1`, the Potency was 9.4 µM (active).

As for `COc1ccccc1C(=O)N(C)c1ccccc1C(=O)Nc1cccc(C(F)(F)F)c1`, the “activation” value was 1.3%.

Regarding `CCOc1ccccc1C(=O)Nc1ccccc1CNc1cccc(S(=O)(=O)C(F)(F)F)c1`, the “activation” value was 7.61%.

With `O=C(Nc1ccccc1C(=O)Nc1cccc(C(F)(F)F)c1)c1cccnc1`, the “activation” value was -3.42%.

For `CN(C)CCOc1ccccc1C(=O)Nc1ccccc1C(=O)Nc1cccc(C(F)(F)F)c1`, the “activation” value was -1.72%.

For the compound `CC(C)Oc1ccccc1C(=O)Nc1ccccc1C(=O)Nc1cccc(C(F)(F)F)c1`, the “activation” value was 22.3%.

Regarding `COc1ccccc1C(=O)Nc1cccc(C(=O)Nc2cccc(C(F)(F)F)c2)c1`, the “activation” value is -2.52%.

Turning to `O=C(Nc1cccc(C(F)(F)F)c1)c1ccccc1NC(=O)C1CCCC1`, the “activation” value is -2.45%.

Regarding `O=C(Nc1ccccc1)c1ccccc1NC(=O)C1CCCCC1`, the “activation” value is 7.12%.

For `COc1cccc(C(=O)Nc2ccccc2C(=O)Nc2cccc(C(F)(F)F)c2)c1`, the “activation” value was 17.9%.

For `CCCCC(=O)Nc1ccccc1C(=O)Nc1cccc(C(F)(F)F)c1`, the “activation” value was 13.5%.

(Values after PubChem BioAssay AID602258 (National Center for Advancing Translational Sciences (NCATS), 2012).)
